{"source": "PubChem BioAssay (NCATS)", "key": {"[1]": {"biological_target": "Glutathione peroxidase 1 (Homo sapiens) (UniProt P07203)", "sequence (P07203 whole entry, looked up)": "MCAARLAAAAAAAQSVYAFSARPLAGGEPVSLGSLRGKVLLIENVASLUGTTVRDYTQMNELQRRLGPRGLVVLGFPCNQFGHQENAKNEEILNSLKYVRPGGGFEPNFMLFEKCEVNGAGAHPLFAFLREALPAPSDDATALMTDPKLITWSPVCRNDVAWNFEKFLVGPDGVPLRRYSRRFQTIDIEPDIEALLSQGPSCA", "test": "Primary qHTS Assay for Inhibitors of Recombinant Selenoprotein Glutathione Peroxidase 1 (GPX1) (AID 1845191); on all read-outs here: nearly all actives have a fitted effect of over 65% in size", "procedure,_shortened": "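10 nM GPX1 + cpd, 30 min RT; start w/ 1 mM GSH, 0.5 mM cumene hydroperoxide, 0.5 mM NADPH, 100 nM GR, 0.01% BSA; buffer 50 mM Tris-HCl pH 7.5, 2 mM EDTA, 150 mM NaCl; Fl 340/450, 0 & 15 min.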"}, "[2]": {"biological_target": "Phospholipid hydroperoxide glutathione peroxidase GPX4 (Homo sapiens) (UniProt P36969)", "sequence (P36969 whole entry, looked up)": "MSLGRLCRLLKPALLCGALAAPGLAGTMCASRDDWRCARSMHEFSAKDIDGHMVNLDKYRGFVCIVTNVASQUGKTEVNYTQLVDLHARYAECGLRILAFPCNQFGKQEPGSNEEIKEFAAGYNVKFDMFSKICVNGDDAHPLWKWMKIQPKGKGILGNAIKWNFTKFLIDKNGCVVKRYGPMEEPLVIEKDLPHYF", "test": "Primary qHTS Assay for Inhibitors of Recombinant Selenoprotein Glutathione Peroxidase 4 (GPX4) (AID 1845192); on all read-outs here: nearly all actives have a fitted effect of over 65% in size", "procedure,_shortened": "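NADPH consumption, followed by fluorescence at 340/450 nm between 0 and 15 min, reports GPX4 activity via coupled glutathione reductase (100 nM). Enzyme 200 nM was pre-exposed to compound 30 min; 0.5 mM cumene hydroperoxide and 1 mM GSH served as substrates.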"}, "[3]": {"test": "qHTS drug screen for cell cycle checkpoint inhibitors in PARPi-resistant BRCA-mutant ovarian cancer cell lines. (AID 1963452; calls by dose curve)", "conditions": "PEO1/OlaR viability, CellTiter-Glo luminescence, 96 h; for Z-AUC: stronger effect = lower value", "procedure,_shortened": "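PEO1, PEO4 and PEO1/OlaR ovarian cancer cells, 600 per well, exposed 96 h at 37C to a dilution series. Viability read by CellTiter-Glo luminescence, normalized to DMSO and empty wells; activity summarized as Z-AUC.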"}, "[4]": {"conditions": "measured here: PEO1 parental Z-AUC"}}, "note": "Results filed as inconclusive are left out. Where a call stands in place of a potency, no number is given. Calls of active or inactive are those of the source. Unless noted, the call rests on the fitted dose curve; in most records, active means well fitted inhibition curve with a large enough effect; inconclusive means small, poorly fitted or top-dose-only effect; inactive means flat fitted curve, though single readings scatter. Where a SMILES comes first, the peptide text is derived from it. Bridges are numbered along the chain shown (N, C = ends). Potency means the concentration at half of the fitted maximal effect.", "data": [{"smiles": "CCCCC[C@H](O)/C=C/[C@@H]1[C@@H](C/C=C/CCCC(=O)O)[C@@H](O)C[C@H]1O", "values": [{"measurement": "Potency", "setting": "[1]", "result": "inactive"}, {"measurement": "Potency", "setting": "[2]", "result": "inactive"}]}, {"smiles": "OCc1cc(C(O)CNCCCCCCOCCOCc2c(Cl)cccc2Cl)ccc1O", "note": "(stereo not given)", "values": [{"measurement": "Potency", "setting": "[1]", "result": "inactive"}, {"measurement": "Potency", "setting": "[2]", "result": "inactive"}]}, {"smiles": "O=C(O)CSc1nnc(Br)n1-c1ccc(C2CC2)c2ccccc12", "values": [{"measurement": "Potency", "setting": "[1]", "result": "inactive"}, {"measurement": "Potency", "setting": "[2]", "result": "inactive"}]}, {"smiles": "O[C@@H]1[C@@H](O)[C@@H](O)OC[C@@H]1O", "values": [{"measurement": "Potency", "setting": "[1]", "result": "inactive"}, {"measurement": "Potency", "setting": "[2]", "result": "inactive"}]}, {"smiles": "CC=CC1=C(C(=O)O)N2C(=O)[C@@H](NC(=O)[C@H](N)c3ccc(O)cc3)[C@H]2SC1", "values": [{"measurement": "Potency", "setting": "[1]", "result": "7.85 µM (active)"}, {"measurement": "Potency", "setting": "[2]", "result": "inactive"}]}, {"smiles": "COc1ccc(-c2c(Cl)ncn2-c2ccc(S(N)(=O)=O)cc2)cc1F", "values": [{"measurement": "Potency", "setting": "[1]", "result": "inactive"}, {"measurement": "Potency", "setting": "[2]", "result": "inactive"}]}, {"smiles": "CCNC(=O)CCC/C=C\\C[C@@H]1[C@@H](/C=C/[C@@H](O)CCc2ccccc2)[C@H](O)C[C@@H]1O", "values": [{"measurement": "Potency", "setting": "[1]", "result": "inactive"}, {"measurement": "Potency", "setting": "[2]", "result": "inactive"}]}, {"smiles": "CCCCCCCC(=O)N[C@H](CN1CCCC1)[C@H](O)c1ccc2c(c1)OCCO2", "values": [{"measurement": "Potency", "setting": "[1]", "result": "inactive"}, {"measurement": "Potency", "setting": "[2]", "result": "inactive"}]}, {"smiles": "CC(C)(C)NCC(O)COc1ccccc1C1CCCC1", "note": "(stereo not given)", "values": [{"measurement": "Potency", "setting": "[1]", "result": "inactive"}, {"measurement": "Potency", "setting": "[2]", "result": "inactive"}]}, {"smiles": "Cc1cc(C#N)cc(C)c1Oc1nc(Nc2ccc(C#N)cc2)nc(N)c1Br", "values": [{"measurement": "Potency", "setting": "[1]", "result": "inactive"}, {"measurement": "Potency", "setting": "[2]", "result": "inactive"}]}, {"smiles": "CCC1(C)OC(=O)N(C)C1=O", "note": "(stereo not given)", "values": [{"measurement": "Potency", "setting": "[1]", "result": "inactive"}, {"measurement": "Potency", "setting": "[2]", "result": "inactive"}]}, {"smiles": "CC(=O)OC1CC(OC2C(O)CC(OC3C(O)CC(OC4CCC5(C)C(CCC6C5CCC5(C)C(C7=CC(=O)OC7)CCC65O)C4)OC3C)OC2C)OC(C)C1O", "note": "(stereo not given)", "values": [{"measurement": "Potency", "setting": "[1]", "result": "inactive"}, {"measurement": "Potency", "setting": "[2]", "result": "inactive"}]}, {"smiles": "CSCCNc1nc(SCCC(F)(F)F)nc2c1ncn2[C@@H]1O[C@H](COP(=O)(O)OP(=O)(O)C(Cl)(Cl)P(=O)(O)O)[C@@H](O)[C@H]1O", "values": [{"measurement": "Potency", "setting": "[1]", "result": "inactive"}, {"measurement": "Potency", "setting": "[2]", "result": "inactive"}]}, {"smiles": "CC(=O)NC(C=O)C(O)C(O)[C@H](O)CO", "note": "(stereo not given in full)", "values": [{"measurement": "Potency", "setting": "[1]", "result": "inactive"}, {"measurement": "Potency", "setting": "[2]", "result": "inactive"}]}, {"smiles": "OC[C@H]1OC(O)C[C@@H](O)[C@@H]1O", "note": "(stereo not given in full)", "values": [{"measurement": "Potency", "setting": "[1]", "result": "inactive"}, {"measurement": "Potency", "setting": "[2]", "result": "inactive"}]}, {"smiles": "CCC[C@@H]1C[C@@H](C(=O)N[C@@H](C2O[C@H](SC)[C@H](O)[C@@H](O)[C@H]2O)[C@H](C)Cl)N(C)C1", "note": "(stereo not given in full)", "values": [{"measurement": "Potency", "setting": "[1]", "result": "inactive"}, {"measurement": "Potency", "setting": "[2]", "result": "inactive"}]}, {"smiles": "C[C@@H]1NC(=O)[C@@H]2CCCN2C(=O)[C@H](CC(N)=O)NC(=O)[C@@H]2CSSC[C@H](N)C(=O)N[C@H]3CSSC[C@H](NC1=O)C(=O)N[C@@H]([C@@H](C)O)C(=O)NCC(=O)N[C@H](C(=O)N[C@@H](Cc1ccc(O)cc1)C(=O)O)CSSC[C@H](NC(=O)[C@H](Cc1ccc(O)cc1)NC(=O)[C@H](CCC(=O)O)NC3=O)C(=O)N2", "note": "(H-CCEYCCNPACTGCY-OH; disulfide 1-6, 2-10, 5-13)", "values": [{"measurement": "Potency", "setting": "[1]", "result": "inactive"}, {"measurement": "Potency", "setting": "[2]", "result": "inactive"}]}, {"smiles": "CCCN1C[C@H](C)[C@@H](O)[C@](C)(O)[C@@H](CC)OC(=O)[C@H](C)[C@@H](O[C@H]2C[C@@](C)(OC)[C@@H](O)[C@H](C)O2)C(C)[C@@H](O[C@@H]2O[C@H](C)C[C@H](N(C)C)[C@H]2O)[C@](C)(O)C[C@H]1C", "note": "(stereo not given in full)", "values": [{"measurement": "Potency", "setting": "[1]", "result": "inactive"}, {"measurement": "Potency", "setting": "[2]", "result": "inactive"}]}, {"smiles": "CCCCCCCCCCCCCCCC(=O)OC1CCCn2c1nc(C)c(CCN1CCC(c3noc4cc(F)ccc34)CC1)c2=O", "note": "(stereo not given)", "values": [{"measurement": "Potency", "setting": "[1]", "result": "inactive"}, {"measurement": "Potency", "setting": "[2]", "result": "inactive"}]}, {"smiles": "CO/N=C(\\C(=O)N[C@@H]1C(=O)N2C(C(=O)O)=C(Cn3ccc(=N)n3CCO)CS[C@H]12)c1csc(N)n1", "values": [{"measurement": "Potency", "setting": "[1]", "result": "18 µM (active)"}, {"measurement": "Potency", "setting": "[2]", "result": "inactive"}]}, {"smiles": "Cc1oc(=O)oc1COC(=O)N1CC[C@@H](N2CC/C(=C\\C3=C(C(=O)O)N4C(=O)[C@@H](NC(=O)/C(=N/O)c5nsc(N)n5)[C@H]4SC3)C2=O)C1", "values": [{"measurement": "Potency", "setting": "[1]", "result": "7.18 µM (active)"}, {"measurement": "Potency", "setting": "[2]", "result": "10 µM (active)"}]}, {"smiles": "O=C(O)[C@@H]1C(=CCO)O[C@@H]2CC(=O)N12", "values": [{"measurement": "Potency", "setting": "[1]", "result": "inactive"}, {"measurement": "Potency", "setting": "[2]", "result": "inactive"}]}, {"smiles": "C[C@H]1O[C@]2(CS1)CN1CCC2CC1", "values": [{"measurement": "Potency", "setting": "[1]", "result": "inactive"}, {"measurement": "Potency", "setting": "[2]", "result": "inactive"}]}, {"smiles": "CC(C)(O)C1CCC(Nc2ccc3ncc(-c4cccc(C(F)(F)F)c4)n3n2)CC1", "note": "(stereo not given)", "values": [{"measurement": "Potency", "setting": "[1]", "result": "inactive"}, {"measurement": "Potency", "setting": "[3]", "result": "5.49 µM (active)"}, {"measurement": "Z-AUC", "setting": "[3]; [4]", "result": -1.03}, {"measurement": "Z-AUC", "setting": "[3]; measured here: PEO4 Z-AUC", "result": -1.21}]}, {"smiles": "O=C(/C=C/c1ccc(Cl)cc1)N1CCC2(CC1)CN(Cc1ccc(Cl)c(Cl)c1)C(=O)O2", "values": [{"measurement": "Potency", "setting": "[1]", "result": "inactive"}, {"measurement": "Potency", "setting": "[2]", "result": "inactive"}, {"measurement": "Z-AUC", "setting": "[3]", "result": "1.05 (inactive)"}, {"measurement": "Z-AUC", "setting": "[3]; [4]", "result": -0.18}, {"measurement": "Z-AUC", "setting": "[3]; measured here: PEO4 Z-AUC", "result": 0.00813}]}]}
